High-throughput results deposited in PubChem BioAssay by National Center for Advancing Translational Sciences (NCATS).
The entries come from a sample that favours hits as a whole.
nsP2pro inh: CHIKV nsP2 protease inhibition, primary qHTS | Q8JUX6 | FRET peptide cleavage, nsP2pro, fluorescence 1 h | Potency, µM (highest dose often 24.9 µM), for inactives: at the highest dose activity change, negative = inhibition, most hits filed as inhibitors | 31,000 compounds, 1.1% hits; calls by dose curve; further: nearly all actives have a fitted effect of over 60% in size
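Enzyme 150 nM, substrate 2.5 uM (both final); Tris-HCl 10 mM pH 8.0 + 0.01% Tween 20; cpd up to 25 uM, 7 pts; 15 min preinc., 1 h RT; fluorescence ex 525/em 598.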
Active calls of the source: *; i = inactive; [ ] = dose if it differs, or a comment. On the % scale 0 is the no-effect control and ±100 the full control effect; potency means the concentration at half of the fitted maximal effect.

SMILES	nsP2pro inh
O[C@@H]1CO[C@H]2[C@@H]1OC[C@@H]2n1nnnc1SCc1ccco1	11µM*
O=C(NCc1ccccc1Cl)c1ccc2nnc(-c3ccoc3)n2c1	11µM*
Cc1ccc(C(=O)/C=C/c2ccccc2)s1	15%
Cc1ccnc(NC(=S)NCCN(C)c2cccc(C(F)(F)F)c2)c1	-1%
CCCCC(=O)O	-4%
COc1ccc(CN2CCc3nc(C(=O)NCCOc4ccccc4)oc3CC2)cn1	3.5µM*
O=C(O)c1cc(-c2c(-c3ccccc3)nn3ccccc23)n[nH]c1=O	13%
COCCn1ccc2c(C3=CCOCC3)nc(-c3cccc4[nH]ccc34)cc21	-6%[39.2 µM]
Cc1ccc(OCCn2c(CCNC(=O)C3CCN(C(=O)OC(C)(C)C)CC3)nc3ccccc32)cc1	-10%
OCc1ccc(-c2ccc3ncnc(N4CCOCC4)c3c2)o1	13µM*
COCC(=O)NC[C@H]1OC[C@@H](NC(C)C)[C@@H]1O	2%[39.2 µM]
CCCCN(CCCNC(=O)c1ccc(Sc2ccc(Cl)cc2)c(NC(C)=O)c1)c1ccccc1	-24%
CO/N=C(/C(=O)N[C@@H]1C(=O)N2C(C(=O)OCOC(=O)C(C)(C)C)=C(C)CS[C@H]12)c1csc(N)n1	-25%
Cc1cc(C)nc(NC(=S)N2CCN(c3cccc(OC(F)F)c3)CC2)c1	3%
O=C(NCC1CC1)C1CN(Cc2ccccc2)C(=O)N1 (centres undefined)	5%[39.2 µM]
Cn1nc(-c2cccc(F)c2)c(N2CCCCC2)c1NC(=O)Nc1ccccc1	-9%
CC(C)CC(C(=O)NC(C(=O)OC1CCCC1)c1ccccc1)C(O)C(=O)NO (centres undefined)	-20%
O=C(CSc1oc(-c2ccccc2)nc1S(=O)(=O)c1ccccc1)c1ccccc1	-25%
CN1CCN(C2=Nc3ccccc3Nc3ccc(Cl)cc32)CC1	2%
O=S(=O)(Nc1cccc2ccccc12)c1ccc(NCc2cccc(Cl)c2O)cc1	-26%
CCOc1ccc(NC(=O)Cn2cc(C(=O)c3ccc(CC)cc3)c(=O)c3cc4c(cc32)OCO4)cc1	-16%
O=C(NC1CC1)[C@@H]1CN(CCCc2ccccc2)C[C@H]1CO	-15%
COc1ccc(NC(=O)C2=C(C)NC(Nc3nc4ccccc4o3)=NC2c2ccccc2Br)cc1 (centres undefined)	-11%
Cn1c(=O)cc(N2CCCC(N)C2)n(Cc2cc(F)ccc2C#N)c1=O (centres undefined)	2%
O=C(O)CCCCCCCCC(=O)O	-9%[39.2 µM]
SMILES	nsP2pro inh
COc1ccc(S(=O)(=O)Nc2ccc3n(c2=O)C[C@H]2C[C@@H]3CN(C(=O)c3ccccn3)C2)cc1	-29%
O=C(c1ccccc1)N(Cc1ccco1)Cc1cccs1	-22%
O=C(Nc1cccc(NC(=O)c2ccc(Br)o2)c1)c1ccccc1	-11%
COc1ccccc1-n1cnc2cc(C(=O)N3CCCCC3)ccc21	-5%
CCNC(=O)N[C@@H]1C=C[C@@H](c2c(C)nn(-c3ccc(OC)cc3)c2C)C1	0%[39.2 µM]
CC1CCC(=O)CC(SCC(O)C(=O)O)CCC(=O)O1 (centres undefined)	11µM*
CC(C)C[C@H](NC(=O)OCc1ccccc1)C(=O)N[C@@H](CC1CCNC1=O)C(O)S(=O)(=O)O (some centres undefined)	-24%
CCN1CCOC(=O)C1CC(=O)Nc1ccccc1C(F)(F)F (centres undefined)	11µM*
CN(Cc1ccccc1)C(=O)[C@H](NC(=O)c1cc2cc(NC(=O)c3ccccc3-c3ccc(C(F)(F)F)cc3)ccc2n1C)c1ccccc1	-4%
COc1ccccc1C(=O)NCC(c1cccnc1)N1CCc2ccccc2C1 (centres undefined)	-17%
O=C(/C=C/c1ccc(O)c(O)c1)O[C@H]1[C@@H]2C=CO[C@@H](O[C@@H]3O[C@H](CO)[C@@H](O)[C@H](O)[C@H]3O)[C@@H]2[C@@]2(CO)O[C@@H]12	-7%[10 µM]
CCc1cc(C(=O)Nc2sc(C)c(CC)c2C#N)no1	11µM*
CC1=C2C[C@@]3(C)C(CCC[C@@H]3C)C(O)C2(O)OC1=O (some centres undefined)	11µM*
COC1=C(OC)C(=O)C(CC=C(C)CCC=C(C)CCC=C(C)CCC=C(C)CCC=C(C)CCC=C(C)CCC=C(C)CCC=C(C)CCC=C(C)CCC=C(C)C)=C(C)C1=O	-3%[2.68 µM]
O=C(COc1ccccc1CNc1ccc(F)cc1)Nc1ccc(Cl)cc1	29%
CCOC(=O)C1CCN(C(=O)C(C)(C)NC(=O)Nc2ccc(Oc3ccccc3)cc2)CC1	1%
Cc1cc(NC(=O)c2ccco2)cc(-c2nc3ccccc3o2)c1O	-28%
Cc1csc(NC(=O)c2nc3c(o2)CCN(Cc2ccccc2F)CC3)n1	13µM*
CCCS(=O)(=O)NC1CC(N(C)c2ncnc3[nH]ccc23)C1 (centres undefined)	-6%
Cc1noc([C@H]2CCN(CC3CC3)C[C@H]2NC(=O)C2CCOCC2)n1	1%
C=C(C)C(=O)OC1[C@@H]2C(=C)C(=O)O[C@@H]2C[C@@H](C)[C@@H]2C=CC(=O)[C@@]12C (some centres undefined)	-7%
Cc1csc(CN(C)c2ncnc3ccc(-c4ccc5c(c4)OCO5)cc23)n1	i
COCCn1c(=O)n([C@H]2CCCN(C(=O)NCCc3ccccc3)C2)c2ncccc21	i
Cc1cnn(-c2cc(N3CCC(n4cc(C5CCCC5)nn4)CC3)ncn2)c1	i
CC(Cc1ccc2c(c1)OCO2)NCC(O)c1ccc(O)c(O)c1 (centres undefined)	11µM*
SMILES	nsP2pro inh
COc1ccc(NC(=O)CCN2CCN(c3cccc(Cl)c3)CC2)cc1	-10%
Brc1cnc2nc(SCc3ccccn3)[nH]c2c1	-8%
CC(=O)c1cccc(NC(=O)c2c(C)nn(-c3ccc(F)cc3)c2-n2cccc2)c1	10µM*
CN1CCCN(S(=O)(=O)c2cn(C)cn2)c2ccccc21	-27%
COc1ccc(-c2cc([C@H]3CN4CC[C@H]3C[C@@H]4CNC(=O)NC3CCCCC3)n(C)n2)cc1	12%
CC(C)c1ccc2c(c1)C(=O)CC1[C@@](C)(C(=O)O)CCC[C@]21C (some centres undefined)	7%
CC1=C(c2ccc(Cl)cc2)S(=O)(=O)N=C1N1CCC(C(=O)NCCc2ccco2)CC1	11µM*
Cc1ccnc(NC(=S)N2CCc3cccc(C(F)(F)F)c3C2)c1	i
O=C(NCc1ccc(F)cc1)c1nnc(Cc2cccc(F)c2)o1	-14%
Cc1cccc(-n2cnc3cc(C(=O)N4CCC(C(F)(F)F)CC4)ccc32)c1	1%
O=C(c1ccc(Cl)cc1)N1CC(CO)C2(CCNCC2)C1 (centres undefined)	7.9µM*
CN[C@H]1C[C@@H](N)[C@H](O)[C@@H](O[C@@H]2O[C@H](CO)[C@H](O)[C@@H]3OC4(O[C@H]23)O[C@H]([C@@H](N)CO)[C@H](O)[C@H](O)[C@H]4O)[C@@H]1O (some centres undefined)	31%
